Compounds with a hit are over-represented: about 1.3% of the library has one in this group of screens.
KCNH2 3.1 inh: KCNH2 3.1 (human) potassium channel inhibition; U2OS KCNH2 3.1, thallium flux FluxOr; hits give low values; activity change, % (tested at about 1.8 µM); actives 0.95% (n = 340,000);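 active means maximum activity change below -70%; inconclusive means maximum activity change from -70% to -50%; inactive means maximum activity change above -50%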;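 further: thallium influx rate constant from kinetic fluorescence after stimulation buffer; on the % scale 0 is the no-effect control and ±100 the full control effect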
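Steps: virus added to U2OS suspension (4 h, RT, dark); medium with 10% FBS added, cells plated, 37 C overnight; FluxOr/Red40 loading buffer 45 min RT; stimulation buffer, 2 min kinetic read; rate constant normalized.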
hERG WT inh: inhibitors of human wildtype KCNH2 potassium channel | Q12809 | U2OS, BacMam KCNH2, thallium flux FluxOr; hits give low values | activity change, % at 1.84 µM | actives 0.37% (n = 340,000) | AID 720551;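 active means maximum activity change below -70%; inconclusive means maximum activity change between -70% and -50%; inactive means maximum activity change above -50%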; further: on the % scale 0 is the no-effect control and ±100 the full control effect
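U2OS cells transduced with wild-type KCNH2 virus are loaded with FluxOr dye for 45 min, and thallium flux is measured in kinetic reads before and after stimulation buffer. Rate constants are normalized to DMSO controls.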
TRPML1 ag: agonists of human TRPML1 channel; Q9GZU1; TRPML1-expressing cells, Ca2+ dye fluorescence, FDSS; activation, % (concentration not given with the values); actives 0.12% (n = 410,000); in the data active means activation above about 50%; inconclusive means mostly about 30% to 49%; further: 0% is about no effect
Target sequence (Q9GZU1 whole entry, looked up): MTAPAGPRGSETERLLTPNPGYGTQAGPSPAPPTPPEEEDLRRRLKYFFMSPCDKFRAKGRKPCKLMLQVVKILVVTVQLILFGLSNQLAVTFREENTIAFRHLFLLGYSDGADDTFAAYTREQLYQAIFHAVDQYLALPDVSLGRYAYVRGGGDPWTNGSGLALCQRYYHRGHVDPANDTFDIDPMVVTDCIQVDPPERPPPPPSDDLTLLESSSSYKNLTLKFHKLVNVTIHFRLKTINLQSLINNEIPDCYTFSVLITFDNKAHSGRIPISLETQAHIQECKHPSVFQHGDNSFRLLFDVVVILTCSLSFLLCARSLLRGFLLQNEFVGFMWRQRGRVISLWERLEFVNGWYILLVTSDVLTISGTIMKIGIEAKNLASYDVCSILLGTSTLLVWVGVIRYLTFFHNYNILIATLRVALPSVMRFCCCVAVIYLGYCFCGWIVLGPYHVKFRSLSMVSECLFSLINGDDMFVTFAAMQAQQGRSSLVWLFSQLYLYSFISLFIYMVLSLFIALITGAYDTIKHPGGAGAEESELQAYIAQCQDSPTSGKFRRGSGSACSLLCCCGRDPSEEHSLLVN
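Kinetic FDSS Ca2+ read in Tet-induced TRPML1-DL cells (ABD Ca8 dye plus quencher, 45-90 min RT loading): baseline, then compound, then 110 s agonist window; EC80 agonist 54-4 at 4uM final added afterwards for a 110 s antagonist window.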
TRPML1 inh: inhibitors of human TRPML1 channel. AID 624415. Q9GZU1. TRPML1-inducible cells, Ca2+ dye fluorescence, FDSS; hits give low values; inhibition of EC80 agonist-evoked calcium signal. actives 0.02% (n = 390,000). activity change, negative = inhibition, % (test concentration not listed); in the data active means activity change below about -50%; inconclusive means between about -30% and that limit;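 further: stimulus is agonist 54-4 at its EC80 concentration; on the % scale 0 is the no-effect control and ±100 the full control effect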
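TRPML1-DL cells, Tet-induced overnight (~16 h, 37 °C) at 1,500 cells/well, were loaded with Ca8 no-wash dye plus quencher for 45-90 min at room temperature. Compounds were pinned during FDSS kinetic reading; agonist 54-4 at EC80 (4 uM final) then added.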
TRPV1 agonist: human TRPV1 agonism; Q8NER1; TRPV1-expressing cells, Fluo-8 calcium influx, agonist mode; activation, % at 8.33 µM; actives 0.19% (n = 320,000); AID 540275; in the data active means activation above about 80%; inconclusive means between about 30% and that limit; further: 0% is about no effect
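Cells expressing TRPV1 were dye-loaded with Fluo-8 and read kinetically: 10 s baseline, 3 min after compound (agonist portion), then 2 min after EC20 capsaicin (allosteric enhancer portion). Calcium-bound dye fluorescence at 480/520 nm.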
TRPV1 potentiator: enhances activation of the human vanilloid receptor TRPV1 | Q8NER1 | TRPV1-expressing cells, Fluo-8 calcium influx, capsaicin EC20 potentiation | potentiation, % at 8.33 µM | actives 0.02% (n = 320,000); in the data active means potentiation above about 80%; inconclusive means between about 30% and that limit; further: 0% is about no effect
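TRPV1-expressing cells were cultured overnight at 35.5C and loaded with Fluo-8 calcium dye for 40 to 90 min at room temperature. After a 10 s baseline, compound was added and calcium influx was read kinetically for 3 min (ex 480/em 520 nm).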
Starred values were filed as active, the others as inactive; ? = inconclusive; · = no result shown.

SMILES | KCNH2 3.1 inh | hERG WT inh | TRPML1 ag | TRPML1 inh | TRPV1 agonist | TRPV1 potentiator
CC1CCCN(CCCOc2ccc(Br)cc2Cl)C1 (configuration not stated) | -105* | 33 | 0 | -3 | 1 | -7
Nc1ccc2c(c1)OCCOCCOCCOCCOCCO2 | 7 | -10 | 0 | -27 | -5 | ?
COc1ccc(NCc2cc3cc4c(cc3n(CC(=O)Nc3ccc(C)c(C)c3)c2=O)OCO4)cc1 | · | · | 4 | 7 | · | ·
OC(CN1CCN(Cc2ccccc2)CC1)c1ccccc1 (configuration not stated) | 6 | 11 | 1 | 5 | 5 | -6
CCC1CCCCN1CCCNC(=O)c1ccc2c(c1)N(Cc1ccccc1F)C(=O)c1ccccc1S2(=O)=O (configuration not stated) | · | · | 1 | 6 | · | ·
Cc1ccccc1SCC(=O)OCC(=O)Nc1sccc1C(N)=O | -74* | 13 | 0 | -25 | -6 | 22
CCCCn1c(=N)c(S(=O)(=O)c2ccc(Cl)cc2)cc2c(=O)n3cccc(C)c3nc21 | · | · | 2 | 3 | · | ·
O=C(C[n+]1ccccc1Cl)c1cccc([N+](=O)[O-])c1 | · | · | 0 | · | · | ·
N=c1sccn1CC(=O)N1N=C(c2ccc(Cl)cc2)CC1c1ccco1 (configuration not stated) | -86* | 14 | 0 | -21 | 4 | 8
Cc1cc(C)nc(/N=C(\N)N(Cc2ccccc2)Cc2ccccc2)n1 | -77* | 1 | 2 | -4 | 1 | 10
Cn1cc(C(=O)c2ccc(Cl)cc2Cl)cc1C(=O)N/N=C(\N)COc1ccc(Cl)cc1 | -73* | 9 | 2 | -16 | 0 | 25
CCOC(=O)N1CCN(C(=O)c2c(C)nn(-c3cccc(C)c3)c2-n2cccc2)CC1 | · | · | 0 | -16 | · | ·
Cc1ccc(NC(=O)c2sc3ncnc(N4CCN(c5ccccn5)CC4)c3c2C)c(C)c1 | -114* | -73* | 0 | 37 | 2 | 22
COc1ccc(NC(=O)CN2CCCCC2)cc1 | -28 | -3 | -1 | 0 | 4 | ?
O=c1c(Cl)c(Nc2cccc(Cl)c2)cnn1-c1nc2ccccc2s1 | -106* | -10 | 0 | -1 | ? | 22
O=c1[nH]ncc(N2CCCCC2)c1Cl | -1 | -1 | 0 | 5 | 0 | 7
CCCCN(CC)C(=O)c1nn(C)c2c1CSc1ccccc1-2 | · | · | 0 | 1 | · | ·
CCOc1ccccc1CNc1nc2ccccc2n1C | -17 | 24 | -1 | 6 | 6 | 84*
CCCC(=O)N1CC(=O)Nc2ccc(F)cc2C1c1ccccc1 (configuration not stated) | -87* | 1 | 0 | 11 | -1 | 0
CC(=O)Nc1cc(O)c2nonc2c1O | · | · | 0 | · | · | ·
COc1cccc(C(=O)C2CCCN(Cc3cccn3-c3ccccn3)C2)c1 (configuration not stated) | -101* | ? | 0 | 11 | 5 | 0
c1ccc(-c2csc(N3CCN(c4ccccn4)CC3)n2)cc1 | 3 | 7 | 0 | 4 | 101* | -5
CC(C)(C)c1ccc(OCc2ccc(C(=O)N/N=C/c3ccc([N+](=O)[O-])cc3)o2)cc1 | -80* | -3 | -1 | 1 | 2 | 20
CCN(CC)CCN(C)c1ccc(/C=C/c2ccnc3ccccc23)cc1 | · | · | 12 | · | · | ·
COc1cc(/C=C/c2nc3cc(Cl)ccc3c(=O)n2-c2ccc(C)cc2C)cc(OC)c1OC | · | · | 0 | 21 | · | ·
SMILES | KCNH2 3.1 inh | hERG WT inh | TRPML1 ag | TRPML1 inh | TRPV1 agonist | TRPV1 potentiator
CCCCCCCC(=O)N/N=C(\C)c1ccc(O)cc1O | 6 | 5 | 57* | -11 | 5 | 0
CC(=O)c1ccc(NC(=O)NC2CCCc3ccccc32)cc1 (configuration not stated) | 21 | -21 | -1 | -6 | ? | -3
O=C(Nc1ccc2c(c1)CCC2)c1cc(F)cc(F)c1 | 1 | 33 | 1 | -11 | ? | -3
CSc1ccc(/C=N/NC(=O)CN2CCN(Cc3ccc(Cl)cc3)CC2)cc1 | -106* | -41 | 0 | 0 | 6 | -28
O=C(C1=C(O)C(=O)N(CCc2ccccc2)C1c1cccnc1)c1ccco1 (configuration not stated) | 1 | -3 | 0 | -20 | 0 | -6
CN1CCN(c2ccc(NC(=O)c3ccc(-c4ccc(Cl)cc4)o3)cc2)CC1 | -95* | 16 | 0 | -16 | 8 | -7
CC(O)CN(CC(C)O)c1ccc2c(c1)Cc1cc([N+](=O)[O-])ccc1-2 (configuration not stated) | -44 | ? | 83* | 6 | · | ·
CCOc1cc(CN2CCCC(CNC(=O)c3ccc(F)cc3)C2)ccc1OC (configuration not stated) | ? | 18 | 0 | 11 | 4 | ?
Cc1cc(C)cc(NC(=O)NNC(=O)c2cc3occc3[nH]2)c1 | -9 | -46 | 0 | -18 | -5 | -2
Cc1ccc2nc(C)/c(=N\O)c(C)nc2c1 | -3 | 1 | -1 | 22 | 23 | -16
N/C(Cc1ccc([N+](=O)[O-])cc1)=N\OC(=O)C(c1ccccc1)c1ccccc1 | -82* | 3 | 3 | 9 | 0 | -1
CCn1c(SCC(=O)Nc2ccccc2-c2ccccc2)nnc1-c1ccoc1C | 6 | 7 | -1 | -8 | 2 | 11
COc1ccccc1CNC(=O)Cc1ccc(C)cc1 | 8 | · | 1 | -12 | 13 | 1
CCc1ccc(NC(=O)c2cc(CN3CCOCC3)on2)cc1 | · | · | 1 | 43 | · | ·
COc1ccccc1-n1c(/C=C/c2c(C)n(C)c3ccccc23)nc2ccccc2c1=O | · | · | 7 | 12 | · | ·
Cc1ccc(C2/C(=C(\O)c3c(C)nc4ccccn34)C(=O)C(=O)N2CCN(C)C)o1 (configuration not stated) | -8 | 10 | 0 | -56* | 2 | -5
Cc1c(NC(=O)c2sc3ccccc3c2Cl)cccc1-c1nc2ccccc2o1 | · | · | 0 | -17 | · | ·
O=C(Nc1ccnn1C1CCN(Cc2ccc(OC(F)F)cc2)CC1)C1CCCC1 | -83* | -102* | 0 | 2 | 17 | -23
Cc1cccc(NC(=O)CCn2nc(C)c3c(C)n(-c4ccccc4)nc3c2=O)c1C | · | · | -1 | 5 | · | ·
